From the supplement of paper PMC6331611 come the findings set out here.

Where “and” joins values, the source holds several entries; their conditions need not be identical. Identical values can stand only once. ± gives the standard deviation of the averaged measurements. Whole data set: some 1,600 compounds, median “normalized growth (OD600, IQM-normalized) in LPM” near 1, cut for the lowest 2% near 0.014. The sample as a whole holds a higher share of the lowest values than the screen did.

The test relates to Salmonella enterica serovar Typhimurium SL1344. The experiment in a line: normalized growth (OD600, IQM-normalized) in LPM (fraction of plate interquartile mean); higher = more bacterial growth (less inhibition). The note with it: LPM pH 5.8; 10 µM; 16 h.
For `Cc1c(Nc2ncccc2C(=O)O)cccc1C(F)(F)F`, the normalized growth was 1.04 ± 0.041.
As for `CC1(C)[C@H]2CC[C@]1(CS(=O)(=O)O)C(=O)C2=Cc1ccc(C=C2C(=O)[C@@]3(CS(=O)(=O)O)CC[C@@H]2C3(C)C)cc1`, the figure is 0.989 ± 0.073.
For `C[C@H]1c2cccc(O)c2C(=O)C2=C(O)[C@]3(O)C(=O)C(C(N)=O)=C(O)[C@@H](N(C)C)[C@@H]3[C@@H](O)[C@@H]21` the value was 0.0125 ± 0.00056.
For `COc1cc(/C=C/C(=O)N2CCCCCCC2)cc(OC)c1OC` the value was 0.961 ± 0.025; for `CCCCCCCCCCCCCCCCCCCCCCO`, 1.11 ± 0.1; for `CO[C@H]1/C=C/O[C@@]2(C)Oc3c(C)c(O)c4c(O)c(c5c(nc6cc(C)ccn65)c4c3C2=O)NC(=O)/C(C)=C\C=C\[C@H](C)[C@H](O)[C@@H](C)[C@@H](O)[C@@H](C)[C@H](OC(C)=O)[C@@H]1C`, 0.0104 ± 0.00017.
Take `C[C@@H]1NC(=O)[C@@H](N)CNC(=O)[C@H](C2CCNC(=N)N2)NC(=O)/C(=C/NC(N)=O)NC(=O)[C@H](CNC(=O)CC(N)CCCN)NC1=O.N=C1NCC[C@H]([C@@H]2NC(=O)/C(=C/NC(N)=O)NC(=O)[C@H](CNC(=O)C[C@@H](N)CCCN)NC(=O)[C@H](CO)NC(=O)[C@@H](N)CNC2=O)N1`: the normalized growth was 0.985 ± 0.046.
For `CC(C)OC(=O)CCC/C=C\C[C@@H]1[C@@H](/C=C/[C@@H](O)COc2cccc(C(F)(F)F)c2)[C@H](O)C[C@@H]1O` the value was 1.032 ± 0.0058; for `CN(C)[C@@H]1C(O)=C(C(=O)NCN2CCCC2)C(=O)[C@@]2(O)C(O)=C3C(=O)c4c(O)cccc4[C@@](C)(O)[C@H]3C[C@@H]12`, 0.854 ± 0.027; for `C[C@@H]1CC2C3C[C@H](F)C4=CC(=O)C=C[C@]4(C)[C@@]3(F)[C@@H](O)C[C@]2(C)[C@@]1(O)C(=O)COC(=O)C(C)(C)C` (stereo partly specified), 1.04 ± 0.12.
As for `CC(=O)NCCCCCC(=O)O`, the figure is 1.11 ± 0.034.
`CCCCCCCCCC(=O)N[C@@H](Cc1c[nH]c2ccccc12)C(=O)N[C@@H](CC(N)=O)C(=O)N[C@@H](CC(=O)O)C(=O)N[C@@H]1C(=O)NCC(=O)N[C@@H](CCCN)C(=O)N[C@@H](CC(=O)O)C(=O)N[C@H](C)C(=O)N[C@@H](CC(=O)O)C(=O)NCC(=O)N[C@H](CO)C(=O)N[C@@H]([C@H](C)CC(=O)O)C(=O)N[C@@H](CC(=O)c2ccccc2N)C(=O)O[C@@H]1C` [DAPTOMYCIN (5 millimolar/DMSO)] gave a normalized growth of 1.02 ± 0.057.
As for `C[C@H]1O[C@H](O[C@H]2[C@H](O)[C@@H](O)[C@@H](O[C@H]3[C@H](O)[C@@H](O)C(O)O[C@@H]3CO)O[C@@H]2CO)[C@H](O)[C@@H](O)[C@@H]1N[C@H]1C=C(CO)[C@@H](O)[C@H](O)[C@H]1O` (stereo partly specified), the figure is 1.07 ± 0.011; as for `CCNC(=O)/C=C/c1cccc(Br)c1`, 1.08 ± 0.035.
For `OC[C@H]1O[C@H](O[C@H]2[C@H](O)[C@@H](O)C(O)O[C@@H]2CO)[C@H](O)[C@@H](O)[C@@H]1O` (stereo partly specified), the normalized growth amounted to 1.06 ± 0.12.
For `N=C(N)NCC1COC2(CCCCC2)O1` (stereo unspecified) the value was 0.863 ± 0.015; for `CCOC(=O)c1ccc(O)cc1`, 1.02 ± 0.045; for `Cc1c(NC(C)C)c(=O)n(-c2ccccc2)n1C`, 0.981 ± 0.15.
Molecule `CC(C)(Oc1ccc(C(=O)c2ccc(Cl)cc2)cc1)C(=O)O` displayed a normalized growth of 0.976 ± 0.024.
On to `C=C(C)[C@H]1CC=C(C)CC1`, for which the normalized growth was determined as 0.978 ± 0.024.
As for `CCOC(=O)COc1ccc2c(=O)cc(-c3ccccc3)oc2c1`, the figure is 1.01 ± 0.035.
As for `CO/N=C1\CN(c2nc3c(cc2F)c(=O)c(C(=O)O)cn3C2CC2)CC1CN` (stereo unspecified), the figure is 0.0206 ± 0.00035; as for `CC(=O)OCC[N+](C)(C)C`, 1.05 ± 0.023.
Molecule `CCCCC(O)c1ccccc1` (stereo unspecified) yielded a normalized growth of 0.984 ± 0.032.
As for `Nc1nc(=O)[nH]cc1F`, the figure is 0.742 ± 0.12; as for `CCCCCNC(=N)N/N=C/c1c[nH]c2ccc(OC)cc12`, 1.09 ± 0.12.
As for `CC(NCCC(c1ccccc1)c1ccccc1)c1ccccc1` (stereo unspecified), the figure is 0.976 ± 0.038; as for `C=C(NC(=O)C(=C)NC(=O)c1csc(C2=N[C@@H]3c4csc(n4)[C@H]4NC(=O)c5csc(n5)[C@H]([C@](C)(O)[C@@H](C)O)NC(=O)[C@H]5CSC(=N5)/C(=C/C)NC(=O)[C@H]([C@@H](C)O)NC(=O)c5csc(n5)[C@]3(CC2)NC(=O)[C@H](C)NC(=O)C(=C)NC(=O)[C@H](C)NC(=O)[C@H]([C@@H](C)CC)N[C@@H]2C=Cc3c([C@H](C)O)cc(nc3[C@H]2O)C(=O)O[C@@H]4C)n1)C(N)=O`, 1 ± 0.09; as for `Nc1nc(Cl)nc2c1ncn2[C@@H]1O[C@H](CO)[C@@H](O)[C@@H]1F`, 1.11 ± 0.025.
As for `CCCCCCCCCCCCCCCC(=O)OC[C@@H](NC(=O)C(Cl)Cl)[C@H](O)c1ccc([N+](=O)[O-])cc1`, the figure is 1.04 ± 0.082; as for `C=CC1=C(C(=O)O)N2C(=O)[C@@H](NC(=O)/C(=N\O)c3csc(N)n3)[C@H]2SC1`, 0.0112 ± 0.00049; as for `CC(=O)N(c1onc(C)c1C)S(=O)(=O)c1ccc(N)cc1`, 1.08 ± 0.046.
For the molecule `CC1=CC(=O)c2ccccc2C1=O`, the normalized growth came out at 0.984 ± 0.017.
For `CC1(C)[C@@H](O)CC[C@]2(C)[C@H]3C(=O)C=C4[C@@H]5C[C@@](C)(C(=O)O)CC[C@]5(C)CC[C@@]4(C)[C@]3(C)CC[C@@H]12` the value was 0.906 ± 0.073; for `CC(C)[C@H](NC(=O)[C@H](CC(=O)O)NC(=O)[C@H](CCCCN)NC(=O)[C@@H](N)CCCN=C(N)N)C(=O)N[C@@H](Cc1ccc(O)cc1)C(=O)O`, 0.991 ± 0.011; for `O=c1[nH]c(=O)n([C@H]2C[C@H](O)[C@@H](CO)O2)cc1I`, 1.05 ± 0.026.
Molecule `CC(C)CCCC(C)N` (stereo unspecified) gave a normalized growth of 1.05 ± 0.09.
As for `C[C@H]1O[C@@H](n2cc(F)c(=O)[nH]c2=O)[C@H](O)[C@@H]1O`, the figure is 0.412 ± 0.11; as for `CCc1cn([C@H]2C[C@H](O)[C@@H](CO)O2)c(=O)[nH]c1=O`, 0.664 ± 0.046; as for `C=CCCCCCCCCC(=O)[O-].C=CCCCCCCCCC(=O)[O-].[Zn+2]`, 1.15 ± 0.041.
As for `Nc1[nH]cnc2ncnc1-2`, the figure is 0.993 ± 0.02; as for `C[C@]12CCC(=O)C=C1[C@@H]1C[C@@H]1[C@H]1[C@@H]3[C@@H]4C[C@@H]4[C@@]4(CCC(=O)O4)[C@@]3(C)CC[C@@H]12`, 1.07 ± 0.069; as for `O=C(O)C1=C(CSc2nnnn2CS(=O)(=O)O)CS[C@@H]2[C@H](NC(=O)[C@H](O)c3ccccc3)C(=O)N12`, 1.01 ± 0.024.
For `CSCC[C@H](NC(=O)[C@H](Cc1c[nH]c2ccccc12)NC(=O)CCNC(=O)OC(C)(C)C)C(=O)N[C@@H](CC(=O)O)C(=O)N[C@@H](Cc1ccccc1)C(N)=O`, the normalized growth worked out at 1.09 ± 0.026.
The molecule `CN(C)[C@@H]1C(O)=C(C(N)=O)C(=O)[C@@]2(O)C(O)=C3C(=O)c4c(O)cccc4[C@@](C)(O)[C@H]3[C@H](O)[C@@H]12` came in with a normalized growth of 0.0138 ± 0.00025.
For `CC(=O)OCC(=O)[C@@]1(O)CC[C@H]2[C@@H]3CCC4=CC(=O)CC[C@]4(C)[C@@]3(F)[C@@H](O)C[C@@]21C` the value was 1.09 ± 0.11.
As for `CC(=O)c1ccc2c(c1)N(CCCN1CCN(CCO)CC1)c1ccccc1S2`, the figure is 0.869 ± 0.053; as for `COc1ccc(-c2cc(C(F)F)nn2-c2ccc(S(N)(=O)=O)cc2)cc1F`, 1.01 ± 0.035; as for `C1CCN2C[C@@H]3C[C@@H](CN4CCCC[C@@H]34)[C@H]2C1`, 1.13 ± 0.04.
As to `COc1ccc(CN(CCN(C)C)c2ncccn2)cc1`, the normalized growth was found to be 1.11 ± 0.038.
As for `CCN(CC)C(=O)c1cccnc1`, the figure is 1.14 ± 0.095.
The molecule `COc1cc([C@@H]2c3cc4c(cc3[C@@H](O[C@@H]3O[C@@H]5CO[C@@H](c6cccs6)O[C@H]5[C@H](O)[C@H]3O)[C@H]3COC(=O)[C@H]23)OCO4)cc(OC)c1O` had a normalized growth of 0.882 ± 0.027.
Take `CC(C)(C)CC(C)(C)c1ccc(O)c(Cc2ccc(Cl)cc2Cl)c1`: the normalized growth was determined as 0.861 ± 0.066.
With `CS(=O)(=O)c1ccc([C@@H](O)[C@@H](CO)NC(=O)C(Cl)Cl)cc1`, the normalized growth was 0.934 ± 0.078.
Regarding `CCn1nc(C(=O)O)c(=O)c2cc3c(cc21)OCO3`, the normalized growth was 0.00789 ± 0.00035.
For `Nc1ncnc(Nc2ccc(Cl)cc2)n1` the value was 0.999 ± 0.071.
For `N#Cc1ccc2c(c1)N(CCCN1CCC(O)CC1)c1ccccc1S2` the value was 1.09 ± 0.035.
Consider `CO[C@@]1(NC(=O)C(C(=O)O)c2ccc(O)cc2)C(=O)N2C(C(=O)O)=C(CSc3nnnn3C)CO[C@@H]21` (stereo partly specified), for which the normalized growth was found to be 0.993 ± 0.045.
`CCn1cc(C(=O)O)c(=O)c2cc(F)c(N3CCNCC3)cc21` had a normalized growth of 0.0247 ± 0.0053.
For `OC[C@@H](O)[C@@H](O)CO` the value was 0.975 ± 0.05.
Consider `CCCCCCNC(=O)n1cc(F)c(=O)[nH]c1=O`, for which the normalized growth turned out to be 0.007569 ± 7.1e-05.
For `CN(C)[C@@H]1C(O)=C(C(N)=O)C(=O)[C@@]2(O)C(O)=C3C(=O)c4c(O)ccc(Cl)c4[C@@](C)(O)[C@H]3C[C@@H]12` the value was 0.0113 ± 0.00051; for `CCN(CC)CCNC(=O)COc1ccc(OC)cc1`, 0.869 ± 0.0096.
For `O=C(N[C@H](CO)[C@H](O)c1ccc([N+](=O)[O-])cc1)C(Cl)Cl` the value was 0.0146 ± 0.00075; for `Oc1ccc(OCc2ccccc2)cc1`, 0.91 ± 0.11.
For the molecule `CC1=CC(=O)NS(=O)(=O)O1`, the normalized growth stood at 0.928 ± 0.054.
As for `C#C[C@]1(O)CC[C@H]2[C@@H]3[C@H](C)CC4=C(CCC(=O)C4)[C@H]3CC[C@@]21C`, the figure is 0.987 ± 0.048.
For the molecule `COc1ccc2cc(C(C)C(=O)O)ccc2c1` (stereo unspecified), the normalized growth is 1.07 ± 0.032.
As for `CC(=O)N[C@@H]([C@@H](O)[C@H](O)[C@H](O)CO)[C@@H](O)CC(=O)C(=O)O`, the figure is 1 ± 0.065; as for `CO[C@@]1(NC(=O)C2SC(=C(C(N)=O)C(=O)O)S2)C(=O)N2C(C(=O)O)=C(CSc3nnnn3C)CS[C@@H]21` (stereo partly specified), 0.00904 ± 0.00015.
For `N=C(N)c1ccc(N=NNc2ccc(C(=N)N)cc2)cc1` the value was 0.766 ± 0.035; for `C[N+]1(C)[C@@H]2CC[C@H]1C[C@@H](OC(=O)C(O)c1ccccc1)C2` (stereo partly specified), 0.976 ± 0.081; for `CN1CCCC(n2nc(Cc3ccc(Cl)cc3)c3ccccc3c2=O)CC1` (stereo unspecified), 1.04 ± 0.039.
As for `CCn1cc(C(=O)O)c(=O)c2cc(F)c(N3CCN(C)CC3)cc21`, the figure is 0.0116 ± 0.00051; as for `COc1c(C)c2c(c(O)c1C/C=C(\C)CCC(=O)OCCN1CCOCC1)C(=O)OC2`, 1.01 ± 0.035; as for `CCC(=O)OCC(=O)[C@@]1(OC(=O)CC)[C@H](C)CC2C3C([C@@H](O)C[C@@]21C)[C@@]1(C)C=CC(=O)C=C1C[C@H]3Cl` (stereo partly specified), 1.03 ± 0.019.
Turning to `OC[C@@H](O)[C@@H](O[C@@H]1O[C@H](CO)[C@H](O)[C@H](O)[C@H]1O)[C@H](O)[C@@H](O)CO`, the normalized growth was 0.98 and 0.904.
As for `CC1CCc2cc(F)cc3c(=O)c(C(=O)O)cn1c23` (stereo unspecified), the figure is 0.0174 ± 0.0072; as for `O=c1[nH]cc(F)c(=O)[nH]1`, 0.0109 ± 0.0049; as for `Cc1cc(C2CCCCC2)n(O)c(=O)c1`, 0.183 ± 0.014.
The molecule `Oc1c(I)cc(I)c2cccnc12` gave a normalized growth of 0.58 ± 0.02.
As for `CC(=O)OC/C=C(C)/C=C/C=C(C)/C=C/C1=C(C)CCCC1(C)C`, the figure is 0.905 ± 0.06.
Molecule `Oc1ccc(Cl)c2cccnc12` showed a normalized growth of 0.847 ± 0.037.
Molecule `CO[C@H]1C[C@H](O[C@H]2[C@H](C)O[C@@H](O[C@@H]3/C(C)=C/C[C@@H]4C[C@@H](C[C@]5(C=C[C@H](C)[C@@H](C6CCCCC6)O5)O4)OC(=O)[C@@H]4C=C(C)[C@@H](O)[C@H]5OC/C(=C\C=C\[C@@H]3C)[C@]54O)C[C@@H]2OC)O[C@@H](C)[C@@H]1O` returned a normalized growth of 0.776 ± 0.03.
Regarding `CC(=O)Nc1cccc(O)c1`, the normalized growth came out at 1.02 ± 0.014.
As for `CC1COc2c(N3CCN(C)CC3)c(F)cc3c(=O)c(C(=O)O)cn1c23` (stereo unspecified), the figure is 0.0109 ± 0.00084.
